Results filed as inconclusive are left out. Calls of active or inactive are those of the source. Unless noted, the call rests on the fitted dose curve.
Key:
[1] = Nuclear factor erythroid 2-related factor 2/antioxidant responsive element (Nrf2/ARE) small molecule agonists: luciferase reporter gene qHTS assay in human keratinocytes (AID 1919969); further: nearly all actives have a fitted effect of over 35% in size; further: potency means the concentration at half of the fitted maximal effect
[2] = target: Gonadotropin-releasing hormone receptor (Homo sapiens) (UniProt P30968); experiment: Human gonadotropin-releasing hormone receptor (GnRHR) small molecule agonists, calcium flux assay in GnRHR-HEK293 cells (AID 1920063); further: nearly all actives have a fitted effect of over 35% in size
Summary of the method: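 Fluorescence kinetics (480 nm excitation, 540 nm emission; 3 min, 1 s steps) report calcium mobilisation in human GnRHR-HEK293 cells in agonist mode. Dye incubation: 1 h, 37 C.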

[3] = target: KiSS-1 receptor (Homo sapiens) (UniProt Q969F8); experiment: Human kisspeptin (KISS1R) small molecule agonists, calcium flux assay in KISS1R-HEK293 cells (AID 1920064; active means well fitted activation curve with a large enough effect in the repeat runs)
Summary of the method: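 Measures KISS1R agonism through calcium-sensitive dye fluorescence in stably transfected HEK293 cells, read for 3 min after pin-tool compound delivery; 15-point titrations in triplicate.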

[4] = G protein-coupled receptor (GPCR) small molecule agonists, calcium flux assay: HEK293 wild type cell line counter screen (AID 1920065)
Summary of the method: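 Readout: fluorescence at 480 nm excitation/540 nm emission, sampled at 1 s intervals for 3 min. Cells had been cultured 18 h, then dye-loaded 1 h at 37 C before compound or ATP addition.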

[5] = p53 small molecule agonists, cell-based qHTS assay with human liver microsomes (AID 1963577)
Summary of the method: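 p53RE-bla cells, 4,000/well, compound added after 5 h, with human liver microsomes 0.5 mg/mL and NADPH 0.5 mg/mL final; 16 h at 37 C, then LiveBLAzer 2 h RT, fluorescence.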

[6] = p53 small molecule agonists, cell-based qHTS assay with rat liver microsomes (AID 1963578)
Summary of the method: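 p53RE-bla cells, 4,000/well, pre-incubated 5 h, then given compounds plus rat liver microsomes (0.5 mg/mL final) and NADPH (0.5 mg/mL final). Incubation 16 h at 37 C; beta-lactamase reporter read by LiveBLAzer fluorescence after 2 h at room temperature.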

[7] = p53 small molecule agonists, cell-based qHTS assay with human liver microsomes: qHTS cell viability counter screen (AID 1963579); further: nearly all actives have a fitted effect of over 45% in size
Summary of the method: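 p53RE-bla cells, 4,000/well, dosed 5 hours after plating, with human liver microsomes (0.5 mg/mL final) plus NADPH (0.5 mg/mL final), 16 hours at 37 C. Viability read as CellTiter-Glo luminescence after 30 min at room temperature.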

[8] = p53 small molecule agonists, cell-based qHTS assay with rat liver microsomes: qHTS cell viability counter screen (AID 1963580); further: nearly all actives have a fitted effect of over 45% in size
Summary of the method: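 HCT-116 p53RE-bla, 4,000 cells/well, 5 h pre-incubation; cpd + rat liver microsomes 0.5 mg/mL + NADPH 0.5 mg/mL (final); 16 h, 37 C; CellTiter-Glo, 30 min RT; luminescence.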

[9] = p53 small molecule agonists, cell-based qHTS assay: qHTS cell viability counter screen (AID 1963581); further: nearly all actives have a fitted effect of over 45% in size
Summary of the method: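 In the same plates used for the p53 bla reporter, HCT-116 cells given compounds for 16 h at 37 C received CellTiter-Glo; luminescence was recorded 30 min later at room temperature.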

[10] = p53 small molecule agonists, cell-based qHTS assay (AID 1963582; active means well fitted activation curve with a large enough effect in the signal ratio in the repeat runs, not every such curve was filed as active; the % refers to the signal ratio)
Summary of the method: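 Compounds are pin-transferred in DMSO onto p53RE-bla cells and incubated 16 h at 37 C. The B/G FRET beta-lactamase substrate is then applied for 2 h at RT and fluorescence recorded.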

[11] = target: 5-hydroxytryptamine receptor 2A (Homo sapiens) (UniProt P28223); experiment: 5-hydroxytryptamine receptor 2A (HTR2A) small molecule antagonists, cell-based qHTS assay (AID 1963586); further: nearly all actives have a fitted effect of over 45% in size
Summary of the method: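 Antagonist-mode intracellular calcium assay: DOI (4 nM) added after 5 min compound pre-incubation at room temperature to dye-loaded HTR2A-CHO cells. Fluorescence followed for 3 min, sampled every second.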

[12] = target: 5-hydroxytryptamine receptor 2A (Homo sapiens) (UniProt P28223); experiment: 5-hydroxytryptamine receptor 2A (HTR2A) small molecule agonists, cell-based qHTS assay (AID 1963587); further: nearly all actives have a fitted effect of over 30% in size
Summary of the method: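 Kinetic calcium-flux fluorescence (2 min, 1 sec intervals) after compound addition in agonist mode. HTR2A-CHO cells were cultured 18 h, then dye-loaded 1 h at 37 C.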

[13] = target: Muscarinic acetylcholine receptor M1 (Homo sapiens) (UniProt P11229); experiment: Cholinergic receptor muscarinic 1 (CHRM1) small molecule antagonists, cell-based qHTS assay (AID 1963588); further: nearly all actives have a fitted effect of over 40% in size
Summary of the method: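 CHRM1-CHO calcium-flux assay, antagonist mode. Cells were seeded 18 h, dye-loaded 1 h at 37 C and given compound for 5 min at RT, then acetylcholine was added at 50nM. FDSS fluorescence was read 3 min; 15 concentrations, three runs.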

[14] = target: Muscarinic acetylcholine receptor M1 (Homo sapiens) (UniProt P11229); experiment: Cholinergic receptor muscarinic 1 (CHRM1) small molecule agonists, cell-based qHTS assay (AID 1963589); further: nearly all actives have a fitted effect of over 35% in size
Summary of the method: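 Each compound was tested at 15 concentrations across three independent runs on dye-loaded CHO cells stably expressing human CHRM1, reading intracellular calcium fluorescence kinetically at 1 sec intervals.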

[15] = cAMP Responsive Elements (CRE) small molecule agonists, cell-based qHTS assay (AID 1963590)
Summary of the method: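 Cell line: CRE-bla HEK 293T; medium DMEM/10% dialyzed FBS/0.1 mM NEAA/1 mM pyruvate/25 mM HEPES; 3 h compound exposure; beta-lactamase FRET readout after 2 h substrate loading at RT.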

[16] = cAMP Responsive Elements (CRE) small molecule antagonists, cell-based qHTS assay (AID 1963591; active means well fitted inhibition curve with a large enough effect in the signal ratio in the repeat runs, not every such curve was filed as active; the % refers to the signal ratio)
Summary of the method: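 Inhibition of NKH477-driven (0.25 uM final) CRE-beta-lactamase signal in HEK293T cells, 3 h compound exposure at 37 °C, detected by FRET substrate fluorescence.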

[17] = target: Beta-2 adrenergic receptor (Homo sapiens) (UniProt P07550); experiment: Adrenergic beta2 receptor (ADRB2) small molecule antagonists, cell-based qHTS assay (AID 1963592); further: series mostly up to about 92 µM; nearly all actives have a fitted effect of over 50% in size
Summary of the method: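 Cells (CHO, stable ADRB2 overexpression) incubated 18-20hr at 37C; compounds added from DMSO; agonist mix (1nM isoproterenol, 100uM IBMX, 25uM Ro-20-1724) added; 0.5hr RT; d2-cAMP and anti-cAMP-cryptate added; 1hr RT; 665/615 nm read.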

[18] = target: D(2) dopamine receptor (Homo sapiens) (UniProt P14416); experiment: Dopamine D2 receptor (DRD2) small molecule agonists, cell-based qHTS assay (AID 1963594); further: nearly all actives have a fitted effect of over 35% in size
Summary of the method: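 cAMP accumulation in DRD2-HEK293 cells measured by HTRF after 1 h detection; compounds added 10 min before NKH477 (200nM […]) forskolin-analogue stimulation, 30 min at room temperature, with Ro20-1724 present at 0.1 mM final.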

[19] = target: D(2) dopamine receptor (Homo sapiens) (UniProt P14416); experiment: Dopamine D2 receptor (DRD2) small molecule antagonists, cell-based qHTS assay (AID 1963595; active means well fitted inhibition curve with a large enough effect in the signal ratio in the repeat runs, with a control signal flat; the % refers to the signal ratio)
Summary of the method: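 Human DRD2 antagonist qHTS measuring cAMP by HTRF. The cells are exposed to compound for 10 min, then to NKH477 (200 nM) and quinpirole (12 nM) for 30 min at RT, with Ro20-1724 (0.1 mM) present throughout.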

Measured: Potency

Chain of Gonadotropin-releasing hormone receptor (Homo sapiens) (P30968 whole entry, looked up): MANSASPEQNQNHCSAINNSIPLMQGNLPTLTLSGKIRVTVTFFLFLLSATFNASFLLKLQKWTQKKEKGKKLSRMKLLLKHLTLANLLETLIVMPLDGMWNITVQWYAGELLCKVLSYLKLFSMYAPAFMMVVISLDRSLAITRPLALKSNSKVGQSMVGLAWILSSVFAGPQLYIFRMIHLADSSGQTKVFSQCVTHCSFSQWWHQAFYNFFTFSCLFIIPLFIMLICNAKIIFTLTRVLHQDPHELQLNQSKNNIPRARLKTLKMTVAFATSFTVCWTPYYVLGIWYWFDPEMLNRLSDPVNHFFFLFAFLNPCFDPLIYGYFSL
Chain of 5-hydroxytryptamine receptor 2A (Homo sapiens) (P28223 whole entry, looked up): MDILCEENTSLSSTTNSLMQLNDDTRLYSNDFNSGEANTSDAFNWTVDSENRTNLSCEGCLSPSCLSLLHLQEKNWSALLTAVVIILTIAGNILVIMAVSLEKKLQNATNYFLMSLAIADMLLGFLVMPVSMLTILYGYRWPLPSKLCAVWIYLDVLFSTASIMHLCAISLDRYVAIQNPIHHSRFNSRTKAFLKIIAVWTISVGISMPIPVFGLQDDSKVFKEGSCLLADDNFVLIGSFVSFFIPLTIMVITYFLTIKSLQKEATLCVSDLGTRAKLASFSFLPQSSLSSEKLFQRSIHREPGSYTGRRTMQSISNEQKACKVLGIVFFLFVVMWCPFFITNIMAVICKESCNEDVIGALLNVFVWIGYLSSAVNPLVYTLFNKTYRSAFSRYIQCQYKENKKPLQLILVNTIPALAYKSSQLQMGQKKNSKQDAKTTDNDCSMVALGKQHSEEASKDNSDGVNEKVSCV
Chain of Beta-2 adrenergic receptor (Homo sapiens) (P07550 whole entry, looked up): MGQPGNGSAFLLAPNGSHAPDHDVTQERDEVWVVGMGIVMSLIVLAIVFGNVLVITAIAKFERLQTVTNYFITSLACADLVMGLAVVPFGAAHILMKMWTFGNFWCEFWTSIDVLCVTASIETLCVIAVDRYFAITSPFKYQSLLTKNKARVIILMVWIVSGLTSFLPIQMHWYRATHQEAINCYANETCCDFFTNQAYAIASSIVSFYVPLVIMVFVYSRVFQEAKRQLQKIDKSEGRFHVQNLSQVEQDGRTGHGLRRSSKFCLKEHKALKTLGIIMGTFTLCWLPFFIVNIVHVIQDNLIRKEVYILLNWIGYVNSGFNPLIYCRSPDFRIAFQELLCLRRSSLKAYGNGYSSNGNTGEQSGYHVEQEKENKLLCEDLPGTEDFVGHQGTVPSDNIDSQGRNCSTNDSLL
Chain of Muscarinic acetylcholine receptor M1 (Homo sapiens) (P11229 whole entry, looked up): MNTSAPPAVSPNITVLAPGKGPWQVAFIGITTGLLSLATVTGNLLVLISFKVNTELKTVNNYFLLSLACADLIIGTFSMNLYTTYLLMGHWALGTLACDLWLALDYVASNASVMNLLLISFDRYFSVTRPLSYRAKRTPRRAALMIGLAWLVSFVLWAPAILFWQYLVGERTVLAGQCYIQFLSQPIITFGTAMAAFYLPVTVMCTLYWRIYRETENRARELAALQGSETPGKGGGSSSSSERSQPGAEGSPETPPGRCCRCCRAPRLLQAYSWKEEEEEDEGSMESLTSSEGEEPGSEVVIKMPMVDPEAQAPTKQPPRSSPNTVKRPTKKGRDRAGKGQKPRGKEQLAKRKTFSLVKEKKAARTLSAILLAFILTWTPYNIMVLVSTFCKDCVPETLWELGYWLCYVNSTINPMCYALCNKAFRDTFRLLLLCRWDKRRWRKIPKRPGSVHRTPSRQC
Chain of KiSS-1 receptor (Homo sapiens) (Q969F8 whole entry, looked up): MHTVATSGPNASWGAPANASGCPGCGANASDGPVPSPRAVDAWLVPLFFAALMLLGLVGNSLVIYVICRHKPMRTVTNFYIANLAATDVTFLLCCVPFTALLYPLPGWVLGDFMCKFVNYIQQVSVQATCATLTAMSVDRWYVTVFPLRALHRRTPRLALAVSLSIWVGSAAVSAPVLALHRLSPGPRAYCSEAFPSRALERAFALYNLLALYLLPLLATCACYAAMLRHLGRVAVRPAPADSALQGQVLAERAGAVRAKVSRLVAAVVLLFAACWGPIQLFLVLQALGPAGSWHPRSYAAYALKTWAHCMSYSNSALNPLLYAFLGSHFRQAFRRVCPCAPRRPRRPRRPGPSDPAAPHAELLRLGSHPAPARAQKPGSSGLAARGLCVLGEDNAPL
Chain of D(2) dopamine receptor (Homo sapiens) (P14416 whole entry, looked up): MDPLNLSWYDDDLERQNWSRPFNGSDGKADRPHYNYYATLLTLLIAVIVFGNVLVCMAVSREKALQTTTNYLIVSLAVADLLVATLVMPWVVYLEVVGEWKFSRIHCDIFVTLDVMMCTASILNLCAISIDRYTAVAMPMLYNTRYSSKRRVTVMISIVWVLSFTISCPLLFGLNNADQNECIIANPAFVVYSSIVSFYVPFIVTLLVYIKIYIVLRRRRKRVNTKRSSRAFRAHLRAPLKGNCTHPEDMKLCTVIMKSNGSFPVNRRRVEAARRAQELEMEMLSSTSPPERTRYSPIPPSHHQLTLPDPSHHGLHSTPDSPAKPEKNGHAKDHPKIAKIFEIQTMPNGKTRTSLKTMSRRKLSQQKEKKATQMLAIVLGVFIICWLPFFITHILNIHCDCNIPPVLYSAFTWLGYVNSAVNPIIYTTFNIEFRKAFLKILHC

C=C(C)C(=O)OCCCCCCCCCCOC(=O)C(=C)C
inactive: all assays above

Cc1cccc(C)c1NC(=O)CN1CCCC1
not listed: [11] | [18]
inactive: all other assays above

CCCCOC(=O)/C=C\C(=O)OCCCC
active: [1] 25.2 µM
not listed: [16]
inactive: all other assays above
